# Assay outcomes from PubChem BioAssay.
# D1 ag – agonists of human D1 dopamine receptor | activation, % at 2 µM | HEK293 T-REx D1 cells, calcium flux, agonist mode | actives 1% (n = 360,000) | P21728; also: 0% is about no effect
# Target sequence (P21728 whole entry, looked up): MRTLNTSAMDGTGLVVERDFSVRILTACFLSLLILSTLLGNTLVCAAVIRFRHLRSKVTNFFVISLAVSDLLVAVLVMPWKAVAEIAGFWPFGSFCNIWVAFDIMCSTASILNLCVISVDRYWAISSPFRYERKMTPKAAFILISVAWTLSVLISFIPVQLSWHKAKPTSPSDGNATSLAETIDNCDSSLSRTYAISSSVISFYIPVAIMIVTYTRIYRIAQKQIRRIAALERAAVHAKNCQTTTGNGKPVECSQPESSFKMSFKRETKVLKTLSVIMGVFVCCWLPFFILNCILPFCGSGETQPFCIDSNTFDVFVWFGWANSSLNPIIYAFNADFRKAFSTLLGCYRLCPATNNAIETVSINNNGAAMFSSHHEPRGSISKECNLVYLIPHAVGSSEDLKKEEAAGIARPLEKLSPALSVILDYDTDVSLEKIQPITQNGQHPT
#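 Inducible HEK293 T-REx D1 cells, force-coupled to calcium signalling, were plated at 4000 cells/well with tetracycline and held overnight at 30 C. After no-wash calcium dye loading, compound-evoked calcium rise over 180 s flagged agonists.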
# TRHR PAM – TRH receptor (human) allosteric enhancement; P34981; TRHR cells, fluo-8 calcium fluorescence, EC20 TRH enhancement; enhancement, % at 2 µM; actives 0.66% (n = 360,000); AID 493056; in the data active = enhancement above about 30%; also: 0% is about no effect
#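 Enhancer read-out: after compound pinning and an initial kinetic agonist-mode read, an EC20 of TRH (10 nM final) was injected and fluo-8 calcium signal (Ex 480/Em 530) followed at 1 s/cycle for 100 cycles in TRHR-expressing cells.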
# D1 potentiator – potentiators of human D1 dopamine receptor | potentiation, % at 10 µM | P21728 | AID 504651 | actives 0.036% (n = 360,000) | HEK293 TREx D1 cells, calcium flux, dopamine EC20 potentiation; in the data active = potentiation above about 30%; also: 0% is about no effect
# D1 antagonist – human D1 dopamine receptor antagonism. actives 3.2% (n = 360,000). activity change, negative = inhibition, % at 10 µM. HEK293 TREx D1 cells, calcium flux, dopamine EC80; active compounds read low. AID 504652; in the data active = activity change below about -30%; also: % is scaled to controls: 0 for no effect and ±100 for the full control effect
#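 Using tetracycline-induced force-coupled D1 Hek293 cells and a calcium dye, signals were followed for 180 s after compound, then for 180 s after EC80 dopamine, to detect inhibitors.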
# TRHR ag – TRH receptor (human) agonism. P34981. actives 0.18% (n = 360,000). AID 493084. TRHR cells, calcium flux fluo-8, FDSS agonist mode. activation, % at 2 µM; also: 0% is about no effect
#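 Read-out: compound-evoked intracellular calcium rise in TRHR cells, fluo-8 dye, kinetic FDSS fluorescence at 1 s/cycle following a 10-cycle baseline. Cells cultured overnight before dye loading (30 min–1.5 h, RT).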
# An asterisk follows results filed as active; . = no result given. Only some compounds are listed: those with a hit (about 4.7% of all), similar ones and a draw of the others. Rule as the data show it, unless noted: active = activation above about 30%; inactive = the rest.
SMILES,D1 ag,TRHR PAM,D1 potentiator,D1 antagonist,TRHR ag
CC(OC(=O)c1ccc(NC(=O)CC#N)cc1)C(=O)NC(=O)NC1CCCCC1 (stereo not drawn),4,0,7,-32*,2
Cn1ccnc1SCC(=O)Nc1cccc(S(=O)(=O)N2CCCCCC2)c1,31*,10,-2,2,0
O=C(O)c1ccccc1-c1ccc(/C=C/c2cc(C(F)(F)F)[nH]c(=O)n2)o1,146*,-4,0,-15,33*
Oc1cncc(-c2cccnc2)c1,-3,31*,4,.,1
CC1(C)OC(C)(C)/C(=C\c2ccc(OCC(N)=O)cc2)C1=O,4,-7,1,-66*,0
COc1ccc(NC(=O)c2sc3nc(N4CCOCC4)c4c(c3c2N)CC(C)(C)OC4)c(OC)c1,-1,2,8,1,0
Fc1ccccc1N1CCN(CCCc2ccccc2)CC1,3,-2,-9,-63*,0
CC(=O)c1cccc(NC(=S)NC(=O)Cc2ccc(Cl)cc2)c1,63*,3,-5,-1,6
CCCNC(=O)Cn1nc(C)c2c(C)n(-c3ccccc3)nc2c1=O,2,3,-5,2,0
Nc1ccc(S(=O)(=O)N2CCOCCOCCOCCOCCOCC2)cc1,3,-4,-1,-7,0
Cc1ccc(S(=O)(=O)c2c(C)nn(-c3ccccc3)c2OC(=O)c2ccccc2F)cc1,-1,-2,1,4,0
CCN1CCc2c(sc(NC(=O)Cc3ccccc3)c2C(N)=O)C1,6,7,-2,-24,1
CCc1cc2c(-c3ccccc3)cc(=O)oc2c(CN2CCOCC2)c1O,55*,-3,2,36,21
COC(=O)[C@@]12CCCN1[C@H](c1ccc(-c3ccc(F)cc3)cc1)[C@H]1C(=O)N(C)C(=O)[C@H]12,3,-3,-2,-44*,-1
Cc1ccc(NC(=O)CCN2C(=O)c3cccc4cccc(c34)C2=O)cc1,0,16,-8,-33*,0
CCOc1ccccc1-c1nnc(SCc2ccc(Cl)cc2)o1,61*,4,4,-29,-2
COc1ccc(NC(=O)c2oc3ccccc3c2NC(=O)c2cc(C)cc(C)c2)c(OC)c1,3,4,0,-3,0
Cc1nn(Cc2c(F)c(F)c(F)c(F)c2F)c(C)c1NC(=O)c1ccc(COc2ccccc2Cl)cc1,6,-2,-9,-34*,0
O=C(NCCCN1CCOCC1)c1ccc2c(c1)N(Cc1cccc(Cl)c1)C(=O)c1ccccc1S2,16,2,-1,-21,1
COc1ccccc1N1CCN(Cc2cn[nH]c2-c2ccc(F)cc2)CC1,60*,12,-4,4,-1
COc1cc(C)ccc1OCc1cc(C(=O)N2CCCCCCC2)no1,0,39*,-2,-13,-1
O=C1CC(N2CCN(c3cccc(C(F)(F)F)c3)CC2)C(=O)N1c1ccccc1 (stereo not drawn),53*,4,-4,-2,2
O=C(NC(=S)Nc1ccc(N2CCCCC2)cc1)c1cccs1,0,1,6,-6,1
O=c1oc2ccccc2cc1-c1ccc(O)cc1O,2,6,-2,-31*,0
Cc1cc(=O)oc2c3c(cc(OCC(=O)NCc4ccccc4)c12)OC(C)(C)CC3,2,-12,-6,-32*,2
SMILES,D1 ag,TRHR PAM,D1 potentiator,D1 antagonist,TRHR ag
Cc1ccccc1C(=O)NCC(=O)OC(C(=O)Nc1cc(C(F)(F)F)ccc1Cl)c1ccccc1 (stereo not drawn),13,-8,-4,-8,2
COc1ccc(C(=O)N2c3ccccc3C(C)(c3ccc(Cl)cc3)CC2(C)C)cc1 (stereo not drawn),2,-2,0,6,1
CCN1CCN(CCCNC(=O)Cn2cc3c(n2)CCCC3)CC1,-2,9,.,6,-1
COc1nnc(-c2ccc(N3CCOCC3)c(NC(=O)c3ccccc3)c2)c2ccccc12,4,-8,5,0,-1
Cc1cc(CSc2ccccc2)ccc1NC(=O)c1ccc(CN2CCOCC2)cc1,30,-6,1,-31*,2
NC(=O)c1c(NC(=O)c2c(F)cccc2F)sc2c1CCN(Cc1ccccc1)C2,155*,6,-1,12,49*
COc1ccc(S(=O)(=O)N2CCCC(C(=O)Nc3ccc(OC)c(OC)c3)C2)cc1 (stereo not drawn),-1,3,-2,-31*,0
Cc1ccc([N+](=O)[O-])cc1NC(=O)Nc1ccc(S(N)(=O)=O)cc1,7,9,-18,-79*,1
COc1ccccc1C(=O)n1nc(-c2ccco2)nc1SC,2,-3,-11,-34*,0
CC1CCCN(CC(=O)N2c3ccccc3Sc3ccccc32)C1 (stereo not drawn),9,36*,-3,9,0
COC(=O)c1cc(Br)c(=O)n(CC(C)C)c1,1,31*,3,-1,-1
CCOC(=O)N1CCC(NC(=O)c2ccc(N3CCC4(CC3)OCCO4)c([N+](=O)[O-])c2)CC1,3,3,-7,8,0
COc1cc(/C=N/NC(N)=O)ccc1OC(=O)c1ccco1,4,-2,-3,-35*,0
CC1CCN(S(=O)(=O)c2cc(C(=O)NCCc3ccccc3)n(C)c2)CC1,2,-2,-5,8,-1
O=C(Nc1ccc(Cl)c(Cl)c1)C1CCN(C(=O)c2ccco2)CC1,41*,-10,-18,2,0
CCOC(=O)N1CCN(CC(=O)N2c3ccccc3Sc3ccccc32)CC1,47*,8,12,-5,-1
CC(C)[C@H](NC(=O)c1ccc(F)cc1)C(=O)N(C)Cc1cccs1,1,4,-6,-21,0
Fc1ccccc1-n1ncc2c1ncn1nc(-c3ccccc3Cl)nc21,-1,-4,-1,5,0
CCOC(=O)c1c(-c2ccc(C)cc2)csc1NC(=O)/C(C#N)=C/c1ccc(O)c(OC)c1,111*,-3,5,2,16
CC(C)c1nnc(N2C(=O)C(O)=C(C(=O)c3cccs3)C2c2ccccc2)s1 (stereo not drawn),270*,3,2,.,169*
CC(C)CN1CCC(Oc2cccc(C(=O)NCCc3ccccc3)c2)CC1,6,-1,-3,-38*,1
COc1ccc(Nc2ncnc3c2cnn3-c2ccc(C)cc2)cc1Cl,-1,6,-4,-65*,1
Cc1ccccc1C(=O)NNC(=S)NC(=O)c1cccs1,136*,-7,-9,-29,21
CCCc1cc(N2CCN(c3ccc(OC)cc3)CC2)n2cnnc2n1,5,2,-2,-33*,-1
